Results with a measured potency or affinity are listed apart. Inconclusive results are not listed. Calls of active or inactive are those of the source.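 The calls were made as follows: active = a valid curve of falling signal whose half-effect concentration is at most ten times the top tested dose; inconclusive = flat curve at 30 to 70% inhibition, or poor fit; inactive = signal rise, flat within 30%, or potency beyond limit.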
Target: Scavenger receptor class B member 1 (Mus musculus) (UniProt Q61009)
Test: inhibitors of SR-BI mediated HDL lipid uptake, dose response, ldlA[mSR-BI] cells, fluorescence, cherry pick (AID 493194);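 also: CHO cells lacking LDL receptor and overexpressing mouse SR-BI; cellular uptake of fluorescently labeled HDL measured as cell fluorescence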

Sequence of Scavenger receptor class B member 1 (Mus musculus) (Q61009 whole entry, looked up): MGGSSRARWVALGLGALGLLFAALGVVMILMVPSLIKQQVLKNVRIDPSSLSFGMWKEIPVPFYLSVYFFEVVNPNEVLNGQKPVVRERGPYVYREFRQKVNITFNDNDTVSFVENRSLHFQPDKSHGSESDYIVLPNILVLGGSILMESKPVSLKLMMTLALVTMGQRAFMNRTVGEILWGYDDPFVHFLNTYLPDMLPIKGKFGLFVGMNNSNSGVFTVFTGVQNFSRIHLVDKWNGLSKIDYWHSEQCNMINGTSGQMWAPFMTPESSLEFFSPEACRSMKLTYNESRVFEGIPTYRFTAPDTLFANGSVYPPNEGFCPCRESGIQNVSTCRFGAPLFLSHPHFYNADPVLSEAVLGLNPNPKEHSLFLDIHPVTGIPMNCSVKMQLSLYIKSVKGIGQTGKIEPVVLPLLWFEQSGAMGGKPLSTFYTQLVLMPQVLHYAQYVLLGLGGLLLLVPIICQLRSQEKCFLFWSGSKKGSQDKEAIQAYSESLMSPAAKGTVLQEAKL

SMILES	outcome
CCCC(=O)N1c2ccc(-c3csc(N)n3)cc2CC1C (centres undefined)	inactive
CCOc1ccccc1NC(=O)N1C2CCCC1CC(NC(=O)C1CC1)C2 (centres undefined)	inactive
Cc1cc(N(C)C(=O)c2ccc3c(c2)S(=O)(=O)c2cc(Cl)ccc2C3=O)c(C(F)(F)F)o1	inactive
CC(=O)c1ccc(-c2ccc(C(=O)Nc3nc(-c4ccccn4)cs3)o2)cc1	inactive
CCc1cc(=O)oc2c3c(cc(OCC(=O)NCc4ccco4)c12)OC(C)(C)CC3	inactive
CC(=O)NCCC1CCN(C(=O)c2cc(COc3ccc(C)nc3)on2)CC1	inactive
COc1ccc(N2CC(C(=O)NCCC3=CCCCC3)CC2=O)c(OC)c1 (centres undefined)	inactive
CCC1CCCCN1C(=O)CSc1nnc(-c2ccco2)o1 (centres undefined)	inactive
Oc1csc(Cc2nc(-c3ccc4ccccc4c3)cs2)n1	inactive
Cc1ccc(-c2nnc(N3CCC(C)CC3)c3ccccc23)cc1C	inactive
COc1ccc2c(c1)OC[C@H]1[C@H]2N2C(=O)c3cc(Cl)ccc3NC(=O)[C@@]2(C)[C@H]1c1ccccc1	inactive
C[C@@H]1COC(=O)[C@H](NC(=O)OCC2c3ccccc3-c3ccccc32)C/C=C\C[C@@H](CC(=O)N[C@H](CO)Cc2ccccc2)C(=O)N1	inactive
Cc1ccc(/C=C/C(=O)Nc2sc3c(c2C#N)CCCC3)o1	inactive
COc1ccc(N2CCN(C(=O)Cc3csc(NC(=O)Nc4ccccc4OC)n3)CC2)cc1	inactive
COc1ccc(C(=O)N2CCN(c3ccc([N+](=O)[O-])c(NCCc4ccc(OC)c(OC)c4)c3)CC2)cc1	inactive
CC(C)c1nnc(NC(=O)CCC(=O)N2CCN(C3c4ccccc4-c4ccccc43)CC2)s1	inactive
Cc1cc(NC(=O)Nc2ccccc2)n(-c2ccccc2)n1	inactive
CCCOC(=O)c1[nH]c2c(c1C)C(=O)CC(c1cc(OC)c(OC)c(OC)c1)C2 (centres undefined)	inactive
Cn1c(-c2ccsc2)c(-c2cccs2)c2cc(-c3ccc4cc[nH]c4c3)ccc21	inactive
Cc1cccc(NC(=O)C2(C)CC3c4ccccc4C2c2ccccc23)c1C (centres undefined)	inactive
Cc1ccc(-c2cc(C(=O)Nc3sc4c(c3C(=O)NCc3ccco3)CCC4)[nH]n2)c(O)c1	inactive
CCOc1ccc(NC(=O)CN2CCN(CC(=O)Nc3ccc(C(=O)OC)cc3)CC2)cc1	inactive
COc1ccc([C@H]2CC(=O)C=C(c3cccc4c3sc3ccccc34)C2)cc1OC	inactive
COC(=O)c1ccc(C(=O)Nc2nc3cc(N)c(C)cc3s2)cc1	inactive

— PubChem BioAssay AID493194 (Broad Institute, 2011)
